From PubChem
LRH-1 inv ag = LRH-1 (NR5A2) inverse agonists, primary screen, cell-based, luminescence, HEK293T, StAR-luciferase reporter. inhibition, % at 3.6 µM. LRH-1 transfected, 24 h. Nuclear receptor subfamily 5 group A member 2 (Homo sapiens), O00482. 0.13% of 360,000 active;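 active = inhibition above the mean inhibition of all tested compounds plus 3 SD, cut at about 73% in these data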;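 note: 0% = DMSO wells and 100% = reporter-only cells lacking LRH-1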
Target sequence (O00482 whole entry, looked up): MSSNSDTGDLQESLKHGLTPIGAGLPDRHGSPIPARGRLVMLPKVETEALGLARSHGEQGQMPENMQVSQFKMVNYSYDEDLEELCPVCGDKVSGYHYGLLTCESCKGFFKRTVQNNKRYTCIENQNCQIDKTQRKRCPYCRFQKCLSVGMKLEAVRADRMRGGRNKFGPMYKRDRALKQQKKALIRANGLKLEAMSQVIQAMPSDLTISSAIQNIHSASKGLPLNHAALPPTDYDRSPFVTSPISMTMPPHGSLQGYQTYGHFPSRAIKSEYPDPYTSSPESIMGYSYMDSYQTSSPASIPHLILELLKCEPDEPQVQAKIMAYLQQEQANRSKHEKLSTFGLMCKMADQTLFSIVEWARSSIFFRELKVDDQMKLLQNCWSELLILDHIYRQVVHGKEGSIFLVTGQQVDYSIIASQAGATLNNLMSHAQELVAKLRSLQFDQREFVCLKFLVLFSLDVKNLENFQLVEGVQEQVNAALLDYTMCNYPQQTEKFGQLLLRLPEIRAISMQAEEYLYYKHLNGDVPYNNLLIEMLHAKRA
SRC3 inh = SRC3 coactivator transcriptional activity inhibitors, primary screen, cell-based, luminescence | Nuclear receptor coactivator 3 (Homo sapiens), Q9Y6Q9 | HEK293 GAL4-SRC3 luciferase reporter | inhibition, % at 3.6 µM | 0.17% of 360,000 active | AID 588352, 2011;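 active = inhibition above a per-campaign cutoff, the mean of all compounds plus 3 SD, cut at about 60% in these data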;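 note: 0% = DMSO-treated cells and 100% = gossypol-treated cells at 36 µM; higher means less SRC3-driven luciferase light from the GAL4 reporter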
NR2F2 inh = NR2F2 transcriptional activity inhibitors, primary screen, cell-based, luciferase reporter, HEK293T, luminescence | COUP transcription factor 2 (Homo sapiens), P24468 | HEK293T NGFI-A luciferase reporter | inhibition, % at 8.6 µM | 0.7% of 370,000 active | AID 686940, 2013;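 active = inhibition above a per-plate cutoff, mean inhibition of test wells between control levels plus 3 SD, cut at about 38% in these data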;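 note: cells cotransfected with COUP-TFII expression vector driving the NGFI-A reporter; 0% = median of COUP-TF2 test wells and 100% = reporter-only cells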
NCOA2 inhibitor = inhibition of GAL4-SRC2 driven luciferase reporter, primary screen, SRC2 inhibitor project, cell-based, luminescence; 0.17% of 370,000 active; AID 651957, 2012; Nuclear receptor coactivator 2 (Homo sapiens), Q15596; HEK293 GAL4-SRC2 luciferase reporter; inhibition, % at 9 µM;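 active = inhibition above the mean inhibition of all tested compounds plus 3 SD, set per campaign, cut at about 52% in these data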;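 note: 0% = DMSO treated cells and 100% = cells given Gossypol at 36 µM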
NCOA1 inh = SRC1 coactivator transcriptional activity inhibitors, primary screen, cell-based, luminescence | HEK293 GAL4-SRC1 luciferase reporter | AID 588354, 2011 | 0.12% of 360,000 active | inhibition, % at 3.6 µM;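 active = inhibition above the campaign mean plus 3 SD, with each screening campaign given its own cutoff, cut at about 60% in these data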;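 note: 0% = DMSO treated cells and 100% = gossypol at 36 µM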
GalR3 antagonist = GalR3 antagonists in HEK293 cells, primary screen, cell-based, fluorescence readout; Galanin receptor type 3 (Homo sapiens), O60755; HEK293 GalR3-CNG cAMP membrane potential fluorescence; galR3 body fused to GalR1 C-terminus; inhibition, % at 3 µM; 0.44% of 360,000 active;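 active = inhibition above the screen-wide average plus 3 SD, cut at about 13% in these data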;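 note: forskolin and galanin both at EC90 stimulate the cells; cAMP rise reported by CNG channel membrane potential dye signal; 0% = forskolin plus galanin with DMSO and 100% = forskolin alone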
GalR3 conf = GalR3 antagonist hit confirmation, cell-based, fluorescence, triplicate | 59% of 1,600 active | HEK293 GalR3 CNG cAMP biosensor, membrane potential fluorescence; galR3 fused to GalR1 carboxy tail; challenged with forskolin and galanin at EC90 | AID 652245, 2013 | shares compounds with GalR3 antagonist | inhibition, % at 3 µM;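 active = inhibition above the primary screen's cutoff, the mean inhibition of all screened compounds plus 3 SD, cut at about 13% in these data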;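 note: 0% = forskolin plus galanin and 100% = forskolin alone with DMSO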
HEK-CNG parental = nonspecific cAMP agonists in parental HEK-CNG cells, counter-screen for GalR3 antagonist project, cell-based, fluorescence, high throughput. shares compounds with GalR3 antagonist. 10% of 1,600 active. HEK293-CNG parental cells, cAMP membrane potential fluorescence; normalised: DMSO wells 0%, forskolin wells 100%. activation, % at 3 µM. AID 652268, 2013; in the data active = activation above about 1.3%
* = called active by the depositor; nt = no result shown. Hits are enriched below; roughly 1.1% of the tested compounds scored in any of these assays.

SMILES	LRH-1 inv ag	SRC3 inh	NR2F2 inh	NCOA2 inhibitor	NCOA1 inh	GalR3 antagonist	GalR3 conf	HEK-CNG parental
Cc1ccc(NC(=O)c2ccccc2NS(=O)(=O)c2ccc(Cl)s2)cc1	-0.1	5.6	14.0	22.8	0.9	16.7*	33.2*	0.6
Cc1cc(-c2ccccc2)n2ncc(-c3ccccc3)c2n1	-45.1	7.6	8.5	3.2	-34.8	-4.4	nt	nt
Cn1c(SCCc2ccccc2)nnc1-c1ccco1	nt	nt	-33.7	-1.3	nt	nt	nt	nt
OCC1OC(n2cnc3c(NC4CCCCC4)ncnc32)C(O)C1O (stereo unspecified)	3.9	-65.0	-51.0	-29.2	-48.8	35.8*	49.3*	0.3
COc1ccc2c(c1)OC(=O)CC2c1cc(OC)c(OC)c(OC)c1 (stereo unspecified)	6.5	5.7	0.2	-41.1	0.0	13.4*	3.8	0.3
CCOC(=O)N(C)C[C@H]1OCc2cn(nn2)CCCC(=O)N([C@@H](C)CO)C[C@@H]1C	nt	nt	3.9	0.2	nt	-2.8	nt	nt
O=C(c1ccccc1)N1CCN(C(=O)N2CCOCC2)CC1	-3.5	9.5	6.3	18.7	4.0	-2.1	nt	nt
COc1ccc(-c2csc(C(C)(O)c3cccc(OC)c3)n2)cc1 (stereo unspecified)	15.2	5.2	35.7	29.1	-22.6	-3.9	nt	nt
CCNC(=O)N(C)[C@H]1C[C@H]2c3[nH]c4c(-c5ccc6c(c5)OCO6)cccc4c3CCN2C(=O)[C@H]1[C@H](C)O	nt	nt	7.2	-2.2	nt	-7.6	nt	nt
CCCc1ccc(O)c(N=Cc2cc(Br)cc(OCC)c2O)c1	3.6	9.4	8.3	-2.3	-26.2	16.1*	5.3	0.1
Cc1cc(N2CCN(C(=O)OC(C)(C)C)C[C@@H]2C)ccc1N1CCN(Cc2ccccc2)[C@H](C)C1	nt	nt	23.5	19.0	nt	-5.1	nt	nt
CCOc1ccc(-n2c(C)c(C(=O)OC)c3cc(O)ccc32)cc1	-10.4	17.0	7.7	15.3	-19.0	-1.7	nt	nt
COc1ccc(CNC(=S)OC2CCC23CCC(c2ccccc2)CC3)cc1 (stereo unspecified)	nt	nt	10.6	-6.4	nt	nt	nt	nt
CCOc1ccc(C2C3=C(CC(C)(C)CC3=O)N(CCCOC)C3=C2C(=O)CC(C)(C)C3)cc1OC	-5.0	3.4	2.5	-20.6	-3.0	-10.1	nt	nt
C=CCn1c(SCc2ccc(C#N)cc2)nnc1-c1ccco1	nt	nt	-22.5	-9.6	nt	nt	nt	nt
CC(C)n1c(=S)[nH]c2scc(-c3cccs3)c2c1=O	-1.1	5.5	-18.2	-16.0	-14.4	13.2*	1.6	0.2
CC(=O)OCCNc1cc(Sc2nc3ccccc3[nH]2)c2nonc2c1[N+](=O)[O-]	-10.9	23.6	4.3	0.0	17.9	45.7*	31.7*	0.2
COCCN(Cc1cc2cc(C)ccc2[nH]c1=O)S(=O)(=O)c1ccc(Cl)cc1	-20.2	13.4	5.3	-6.7	8.5	73.5*	3.8	0.3
Cc1cccc(NC(=O)CN(C)S(=O)(=O)c2ccc(-c3ccc(=O)[nH]n3)s2)c1C	2.5	-23.7	-9.0	-36.9	-41.6	80.0*	11.7	0.4
Cc1ccccc1NC(=O)c1cc(S(=O)(=O)N2CCOCC2)ccc1F	8.0	-5.4	-6.7	2.5	-22.4	13.7*	1.9	0.1
